# Experimental data reported in PMC11062922 (Nature Chemical Biology, 2023).
# Read-outs that look alike come from different tables or passages of the source.
# Assays:
# Set-up in all cases: species or system human, MV4-11 + K-562 + COLO205 + SK-N-BE2 + OVCAR-8
# ADCK1 = conditions: read-out: apparent Kd; compound concentrations: 100 nM and 1000 nM (sheet 'Samples'), CATDS: 3.00594248157054E-2; n = 1
# ADRBK1 = conditions: read-out: apparent Kd; compound concentrations: 100 nM and 1000 nM (sheet 'Samples'), CATDS: 2.4838233603700199E-2; n = 1
# AKT1 = conditions: read-out: apparent Kd; compound concentrations: 100 nM and 1000 nM (sheet 'Samples'), CATDS: 2.84891592844819E-2; n = 1
# AKT2 = conditions: read-out: apparent Kd; compound concentrations: 100 nM and 1000 nM (sheet 'Samples'), CATDS: 2.9280872528565802E-2; n = 1
# CDK16 = conditions: read-out: apparent Kd; compound concentrations: 100 nM and 1000 nM (sheet 'Samples'), CATDS: 6.3577465529015803E-2; n = 1
# CDK17 = conditions: read-out: apparent Kd; compound concentrations: 100 nM and 1000 nM (sheet 'Samples'), CATDS: 3.37360280865171E-2; n = 1
# CDK1 = conditions: read-out: apparent Kd; compound concentrations: 100 nM and 1000 nM (sheet 'Samples'), CATDS: 2.7245131481605699E-2; n = 1
# CDK2 = conditions: read-out: apparent Kd; compound concentrations: 100 nM and 1000 nM (sheet 'Samples'), CATDS: 4.36970242470427E-2; n = 1
# CDK6 = conditions: read-out: apparent Kd; compound concentrations: 100 nM and 1000 nM (sheet 'Samples'), CATDS: 3.4671115454836803E-2; n = 1
# CDK9 = conditions: read-out: apparent Kd; compound concentrations: 100 nM and 1000 nM (sheet 'Samples'), CATDS: 2.7346087342078398E-2; n = 1
# CDKL5 = conditions: read-out: apparent Kd; compound concentrations: 100 nM and 1000 nM (sheet 'Samples'), CATDS: 8.0435969039111696E-2; n = 1
# CLK1 = conditions: read-out: apparent Kd; compound concentrations: 100 nM and 1000 nM (sheet 'Samples'), CATDS: 3.0051387692213001E-2; n = 1
# CLK2 = conditions: read-out: apparent Kd; compound concentrations: 100 nM and 1000 nM (sheet 'Samples'), CATDS: 4.01054923107644E-2; n = 1
# CLK4 = conditions: read-out: apparent Kd; compound concentrations: 100 nM and 1000 nM (sheet 'Samples'), CATDS: 3.8689764998843801E-2; n = 1
# DYRK1A = conditions: read-out: apparent Kd; compound concentrations: 100 nM and 1000 nM (sheet 'Samples'), CATDS: 7.8363262326560101E-2; n = 1
# GSK3A = conditions: read-out: apparent Kd; compound concentrations: 100 nM and 1000 nM (sheet 'Samples'), CATDS: 0.62281927903821299; n = 1
# GSK3B = conditions: read-out: apparent Kd; compound concentrations: 100 nM and 1000 nM (sheet 'Samples'), CATDS: 0.401572679379325; n = 1
# ICK = conditions: read-out: apparent Kd; compound concentrations: 100 nM and 1000 nM (sheet 'Samples'), CATDS: 0.15504301579156199; n = 1
# MAP2K1 = conditions: read-out: apparent Kd; compound concentrations: 100 nM and 1000 nM (sheet 'Samples'), CATDS: 2.5511986591555801E-2; n = 1
# MAP2K2 = conditions: read-out: apparent Kd; compound concentrations: 100 nM and 1000 nM (sheet 'Samples'), CATDS: 2.5311950645342699E-2; n = 1
# MAPK7 = conditions: read-out: apparent Kd; compound concentrations: 100 nM and 1000 nM (sheet 'Samples'), CATDS: 2.4862770710026599E-2; n = 1
# NQO1 = conditions: read-out: apparent Kd; compound concentrations: 100 nM and 1000 nM (sheet 'Samples'), CATDS: 3.3718961414702597E-2; n = 1
# PIM1 = conditions: read-out: apparent Kd; compound concentrations: 100 nM and 1000 nM (sheet 'Samples'), CATDS: 3.8297140879790803E-2; n = 1
# PIM2 = conditions: read-out: apparent Kd; compound concentrations: 100 nM and 1000 nM (sheet 'Samples'), CATDS: 4.1089094062549299E-2; n = 1
# PRKACG = conditions: read-out: apparent Kd; compound concentrations: 100 nM and 1000 nM (sheet 'Samples'), CATDS: 4.2614442075595102E-2; n = 1
# PYGL = conditions: read-out: apparent Kd; compound concentrations: 100 nM and 1000 nM (sheet 'Samples'), CATDS: 2.55419672432197E-2; n = 1
# RIOK2 = conditions: read-out: apparent Kd; compound concentrations: 100 nM and 1000 nM (sheet 'Samples'), CATDS: 2.90661770930771E-2; n = 1
# ACVR1B = conditions: read-out: apparent Kd; compound concentrations:100 nM and 1000 nM (sheet 'Samples'); n = 1
# DAPK3 = conditions: read-out: apparent Kd; compound concentrations:100 nM and 1000 nM (sheet 'Samples'); n = 1
# PIK3CG = conditions: read-out: apparent Kd; compound concentrations:100 nM and 1000 nM (sheet 'Samples'); n = 1
# PKN3 = conditions: read-out: apparent Kd; compound concentrations:100 nM and 1000 nM (sheet 'Samples'); n = 1
# PRKD2 = conditions: read-out: apparent Kd; compound concentrations:100 nM and 1000 nM (sheet 'Samples'); n = 1
# PRKD3 = conditions: read-out: apparent Kd; compound concentrations:100 nM and 1000 nM (sheet 'Samples'); n = 1
# TGFBR2 = conditions: read-out: apparent Kd; compound concentrations:100 nM and 1000 nM (sheet 'Samples'); n = 1
# NQO2 = conditions: read-out: apparent Kd; compound concentrations:100 nM and 1000 nM (sheet 'Samples'); n = 1
# PIP4K2C = conditions: read-out: apparent Kd, n = 1
# TGFBR1 = conditions: read-out: apparent Kd; compound concentrations:100 nM and 1000 nM (sheet 'Samples'); n = 1
# MAPK14 = conditions: read-out: apparent Kd; compound concentrations:100 nM and 1000 nM (sheet 'Samples'); n = 1
# MAPKAPK2 = conditions: read-out: apparent Kd; compound concentrations:100 nM and 1000 nM (sheet 'Samples'); n = 1
# TNIK = conditions: read-out: apparent Kd; compound concentrations:100 nM and 1000 nM (sheet 'Samples'); n = 1
# ACVR2B = conditions: read-out: apparent Kd, compound concentrations: 100 nM and 1000 nM (sheet 'Samples'), n = 1
# BCR = conditions: read-out: apparent Kd; compound concentrations: 100 nM and 1000 nM (sheet 'Samples'), CATDS: 0.13309110379765501; n = 1
# EPHA1 = conditions: read-out: apparent Kd; compound concentrations: 100 nM and 1000 nM (sheet 'Samples'), CATDS: 0.10065713248800801; n = 1
# GAK = conditions: read-out: apparent Kd; compound concentrations: 100 nM and 1000 nM (sheet 'Samples'), CATDS: 0.10209993083840201; n = 1
# PTK6 = conditions: read-out: apparent Kd; compound concentrations: 100 nM and 1000 nM (sheet 'Samples'), CATDS: 9.8392012299874307E-2; n = 1
# RET = conditions: read-out: apparent Kd; compound concentrations: 100 nM and 1000 nM (sheet 'Samples'), CATDS: 0.106923709019676; n = 1
# RIPK2 = conditions: read-out: apparent Kd; compound concentrations: 100 nM and 1000 nM (sheet 'Samples'), CATDS: 0.37039480382744999; n = 1
# RIPK3 = conditions: read-out: apparent Kd; compound concentrations: 100 nM and 1000 nM (sheet 'Samples'), CATDS: 7.5580251546270003E-2; n = 1
# SIK2 = conditions: read-out: apparent Kd; compound concentrations: 100 nM and 1000 nM (sheet 'Samples'), CATDS: 0.152739498183388; n = 1
structure (smiles),measurement,setting,value
O=C(Nc1n[nH]c2nnc(-c3cccnc3)cc12)C1CC1.O=C(O)C(F)(F)F [SB-675259-M],potency estimated from few doses,ADCK1,1.03 µM
same,potency estimated from few doses,ADRBK1,2.13 µM
same,potency estimated from few doses,AKT1,1.24 µM
same,potency estimated from few doses,AKT2,1.13 µM
same,potency estimated from few doses,CDK16,0.151 µM
same,potency estimated from few doses,CDK17,0.726 µM
same,potency estimated from few doses,CDK1,1.46 µM
same,potency estimated from few doses,CDK2,0.366 µM
same,potency estimated from few doses,CDK6,0.671 µM
same,potency estimated from few doses,CDK9,1.44 µM
same,potency estimated from few doses,CDKL5,0.087 µM
same,potency estimated from few doses,CLK1,1.03 µM
same,potency estimated from few doses,CLK2,0.454 µM
same,potency estimated from few doses,CLK4,0.498 µM
same,potency estimated from few doses,DYRK1A,0.0926 µM
same,potency estimated from few doses,GSK3A,0.000113 µM
same,potency estimated from few doses,GSK3B,0.000279 µM
same,potency estimated from few doses,ICK,0.0147 µM
same,potency estimated from few doses,MAP2K1,1.89 µM
same,potency estimated from few doses,MAP2K2,1.96 µM
same,potency estimated from few doses,MAPK7,2.12 µM
same,potency estimated from few doses,NQO1,0.727 µM
same,potency estimated from few doses,PIM1,0.512 µM
same,potency estimated from few doses,PIM2,0.426 µM
same,potency estimated from few doses,PRKACG,0.389 µM
same,potency estimated from few doses,PYGL,1.88 µM
same,potency estimated from few doses,RIOK2,1.16 µM
Cc1csc(-c2nc(Nc3ccncc3)c3ccccc3n2)n1 [GW869640X],potency estimated from few doses,ACVR1B,0.0176 µM
same,potency estimated from few doses,DAPK3,1.29 µM
same,potency estimated from few doses,PIK3CG,1.46 µM
same,potency estimated from few doses,PKN3,0.939 µM
same,potency estimated from few doses,PRKD2,0.191 µM
same,potency estimated from few doses,PRKD3,0.504 µM
same,potency estimated from few doses,TGFBR2,0.75 µM
O=C(c1ccc(-c2cc(-c3c[nH]nc3-c3ccccn3)ccn2)cc1)N1CCCC1 [GW792479X],potency estimated from few doses,ACVR1B,0.27 µM
same,potency estimated from few doses,NQO2,1.39 µM
same,potency estimated from few doses,PIP4K2C; compound concentrations:100 nM and 1000 nM (sheet 'Samples'),1.65 µM
same,potency estimated from few doses,TGFBR1,0.118 µM
Nc1nc(-c2cccc(Cl)c2)c(-c2ccc3ncccc3n2)s1 [GW780159X],potency estimated from few doses,ACVR1B,0.00163 µM
same,potency estimated from few doses,MAPK14,1.44 µM
same,potency estimated from few doses,MAPKAPK2,1 µM
same,potency estimated from few doses,PRKD2,0.815 µM
same,potency estimated from few doses,TNIK,2.04 µM
Cl.NC(=O)c1cccc(Nc2nccc(Nc3cccc(F)c3)n2)c1 [GW759710A],potency estimated from few doses,ACVR2B; CATDS: 0.70743681093709798,0.45 µM
same,potency estimated from few doses,"PIP4K2C; compound concentrations: 100 nM and 1000 nM (sheet 'Samples'), CATDS: 0.38663089306687698",1.73 µM
Fc1cc(Cl)ccc1Nc1ccnc2cc(-c3ccc(CN4CCCCC4)o3)ccc12 [GW560116X],potency estimated from few doses,ACVR2B; CATDS: 8.5008478980750105E-2,1.08 µM
same,potency estimated from few doses,BCR,0.359 µM
same,potency estimated from few doses,EPHA1,0.67 µM
same,potency estimated from few doses,GAK,0.646 µM
same,potency estimated from few doses,PTK6,0.71 µM
same,potency estimated from few doses,RET,0.577 µM
same,potency estimated from few doses,RIPK2,0.0693 µM
same,potency estimated from few doses,RIPK3,1.65 µM
same,potency estimated from few doses,SIK2,0.276 µM
